The record followed here is ChEMBL document CHEMBL1961873, “Compounds: GSK PKIS; Assays: Nanosyn kinase panel” (2012).

Assay [1] deals with Mitogen-activated protein kinase 3 (Homo sapiens) (UniProt P27361). To be noted: at 1 µM.
Assay [2] concerns the target SRSF protein kinase 3 (Homo sapiens) (UniProt Q9UPE1). To be noted: at 0.1 µM.
Assay [3] shares this target. The following applies: at 1 µM.
Assay [4] deals with Mitogen-activated protein kinase 14 (Homo sapiens) (UniProt Q16539). The following applies: at 0.1 µM.
Mitogen-activated protein kinase 14 (Homo sapiens), sequence (Q16539 whole entry): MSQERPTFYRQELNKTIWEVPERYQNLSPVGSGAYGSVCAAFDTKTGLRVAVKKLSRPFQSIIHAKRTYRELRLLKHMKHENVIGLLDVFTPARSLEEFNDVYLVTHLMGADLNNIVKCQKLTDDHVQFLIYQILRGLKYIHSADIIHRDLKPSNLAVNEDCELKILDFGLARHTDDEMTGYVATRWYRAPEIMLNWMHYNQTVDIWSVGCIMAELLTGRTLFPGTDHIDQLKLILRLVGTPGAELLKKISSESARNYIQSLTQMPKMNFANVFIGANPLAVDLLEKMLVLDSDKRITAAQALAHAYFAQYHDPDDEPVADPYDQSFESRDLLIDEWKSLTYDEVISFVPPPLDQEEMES
Assay [5] has the same target. The following applies: at 1 µM.
In assay [6] the target is Mitogen-activated protein kinase 11 (Homo sapiens) (UniProt Q15759). To be noted: at 0.1 µM.
Mitogen-activated protein kinase 11 (Homo sapiens), sequence (Q15759 whole entry): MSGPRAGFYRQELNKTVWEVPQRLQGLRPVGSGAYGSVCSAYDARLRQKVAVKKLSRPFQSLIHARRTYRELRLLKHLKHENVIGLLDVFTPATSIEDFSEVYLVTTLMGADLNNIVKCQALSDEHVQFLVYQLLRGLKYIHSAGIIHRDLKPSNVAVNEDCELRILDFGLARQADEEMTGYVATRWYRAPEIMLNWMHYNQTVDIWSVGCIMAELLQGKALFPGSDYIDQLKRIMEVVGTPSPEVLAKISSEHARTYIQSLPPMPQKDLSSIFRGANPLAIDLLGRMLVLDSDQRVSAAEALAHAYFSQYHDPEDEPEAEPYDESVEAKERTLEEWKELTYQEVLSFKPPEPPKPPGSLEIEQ
Assay [7] shares this target. The following applies: at 1 µM.
In assay [8] the target is T1, Mitogen-activated protein kinase 13 (Homo sapiens) (UniProt O15264).
T1 sequence (whole entry): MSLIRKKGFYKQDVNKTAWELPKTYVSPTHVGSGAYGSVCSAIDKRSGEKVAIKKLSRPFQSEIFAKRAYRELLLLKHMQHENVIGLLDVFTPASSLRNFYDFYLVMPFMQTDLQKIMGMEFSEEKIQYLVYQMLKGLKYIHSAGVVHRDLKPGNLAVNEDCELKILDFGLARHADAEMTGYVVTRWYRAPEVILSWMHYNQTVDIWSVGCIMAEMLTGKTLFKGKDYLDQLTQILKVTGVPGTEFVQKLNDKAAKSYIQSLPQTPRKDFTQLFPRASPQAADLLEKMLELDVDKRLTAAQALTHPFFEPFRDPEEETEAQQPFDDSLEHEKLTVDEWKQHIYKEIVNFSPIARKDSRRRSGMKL
To be noted: at 0.1 µM.

Assay [9] addresses T1, Mitogen-activated protein kinase 13 (Homo sapiens). The following applies: at 1 µM.
In assay [10] the target is T2, Mitogen-activated protein kinase 12 (Homo sapiens) (UniProt P53778).
T2 sequence (whole entry): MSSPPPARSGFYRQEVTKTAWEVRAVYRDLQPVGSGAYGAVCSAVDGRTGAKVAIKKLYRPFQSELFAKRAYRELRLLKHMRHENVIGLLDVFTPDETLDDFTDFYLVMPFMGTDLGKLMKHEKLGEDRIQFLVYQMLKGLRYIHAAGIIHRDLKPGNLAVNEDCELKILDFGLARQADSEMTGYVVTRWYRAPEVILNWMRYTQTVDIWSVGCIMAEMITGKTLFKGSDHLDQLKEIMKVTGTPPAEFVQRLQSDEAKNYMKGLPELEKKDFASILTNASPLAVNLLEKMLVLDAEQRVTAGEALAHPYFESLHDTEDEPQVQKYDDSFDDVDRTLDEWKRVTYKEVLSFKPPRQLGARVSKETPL
The following applies: at 0.1 µM.

Mitogen-activated protein kinase 3 (Homo sapiens), sequence (P27361 whole entry): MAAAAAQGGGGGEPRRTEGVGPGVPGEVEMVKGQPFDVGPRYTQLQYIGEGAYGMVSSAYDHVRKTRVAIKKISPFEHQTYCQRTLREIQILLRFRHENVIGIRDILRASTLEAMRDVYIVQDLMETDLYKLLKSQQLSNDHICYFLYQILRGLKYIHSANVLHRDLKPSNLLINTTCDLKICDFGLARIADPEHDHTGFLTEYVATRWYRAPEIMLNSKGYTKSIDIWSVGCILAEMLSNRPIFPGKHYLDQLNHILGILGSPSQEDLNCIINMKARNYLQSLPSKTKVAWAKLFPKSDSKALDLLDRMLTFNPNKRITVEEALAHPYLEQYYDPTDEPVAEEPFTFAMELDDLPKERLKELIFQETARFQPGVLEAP
SRSF protein kinase 3 (Homo sapiens), sequence (Q9UPE1 whole entry): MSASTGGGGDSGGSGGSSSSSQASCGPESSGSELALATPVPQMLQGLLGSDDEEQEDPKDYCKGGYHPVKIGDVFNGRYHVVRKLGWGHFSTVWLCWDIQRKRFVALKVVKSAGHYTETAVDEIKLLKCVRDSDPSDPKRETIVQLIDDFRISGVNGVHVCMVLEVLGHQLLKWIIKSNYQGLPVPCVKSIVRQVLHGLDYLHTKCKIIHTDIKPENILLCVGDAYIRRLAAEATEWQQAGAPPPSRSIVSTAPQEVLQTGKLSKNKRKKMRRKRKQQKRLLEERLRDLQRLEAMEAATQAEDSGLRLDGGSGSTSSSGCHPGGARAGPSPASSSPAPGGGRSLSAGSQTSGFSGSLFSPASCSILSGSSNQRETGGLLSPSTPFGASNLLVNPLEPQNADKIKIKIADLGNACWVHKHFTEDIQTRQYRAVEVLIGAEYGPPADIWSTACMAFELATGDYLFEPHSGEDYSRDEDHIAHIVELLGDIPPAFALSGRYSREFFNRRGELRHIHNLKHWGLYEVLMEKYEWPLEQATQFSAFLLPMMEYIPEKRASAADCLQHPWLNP

Turning to `CCn1c(-c2nonc2N)nc2c(C#CC(C)(C)O)nc(OCCNC)cc21`, the inhibition in assay [1] is 4.08%; in assay [2], 0.05%; in [3] it was -0.46%; in assay [4], 6.16%; in [5] it was 7.38%; in assay [6], 2.05%. Besides, the inhibition in [7] stood at 2.15%; in assay [8] it was 4.59%; in assay [9] it was 5.13%; in assay [10], 3.83%.

Turning to `CCCN1CCCC(c2ccc(Nc3nc(Nc4cc(F)ccc4C(N)=O)c4cc[nH]c4n3)c(OC)c2)C1` (stereo not given), the inhibition turned out to be 9.65% in assay [1]; 4.66% in assay [2]; 28.2% in [3]; 13.9% in assay [4]; 17.1% in assay [5]; 7.57% in assay [6]. For the same compound, the inhibition in assay [7] came to 14.5%; in assay [8], 6.1%; in [9], 7.07%; in assay [10], 3.99%.

Turning to `Cc1cc(-c2ccccn2)cc(C)c1/C=C/c1cncc(-c2nn[nH]n2)c1`, the inhibition was 3.69% in assay [1]; -0.25% in assay [2]; -1.02% in [3]; 7.59% in assay [4]; 12.9% in assay [5]; 3.45% in assay [6]. For the same compound, the inhibition in assay [7] turned out to be 1.89%; in [8], 4.85%; in [9], 4.9%; in [10], 3.27%.

Take `Cc1ccc(Nc2ccnc(Nc3cccc(C(N)=O)c3)n2)cc1O`: the inhibition is 5.1% in [1]; 0.91% in [2]; 7.12% in assay [3]; 4.41% in assay [4]; 28% in assay [5]; 3.7% in assay [6]. For the same compound, the inhibition is 17.7% in [7], -1.12% in [8], 4.69% in assay [9] and -1.03% in [10].

In the case of `FC(F)(F)c1ccc(-c2nn3ncccc3c2-c2ccnc(Nc3ccc4c(c3)OCCO4)n2)cc1`, the inhibition in assay [1] came to 3.1%; in assay [2] it was 5.92%; in assay [3], 1.12%; in assay [4], 17.1%; in [5], 67.5%; in assay [6], 3.8%. For the same compound, the inhibition was 36.8% in [7], 5.26% in assay [8], 0.38% in assay [9] and 4.31% in [10].

`Cc1cc(Cl)cc2c1NC(=O)C2=NNc1ccc(S(N)(=O)=O)cc1`: the inhibition in [1] is 4.37%; in [2], 0.26%; in assay [3], -0.13%; in assay [4], -2.89%; in [5], 3.98%; in [6], 3.77%. For the same compound, the inhibition was 7.2% in assay [7], -1.04% in assay [8], 1.98% in assay [9] and 0.32% in assay [10].

With `COc1cc2ncnc(Nc3ccc(C)c(O)c3)c2cc1OC`, the inhibition was 7.04% in assay [1]; -1.99% in [2]; 0.42% in [3]; 5.71% in [4]; 22.1% in [5]; 6.38% in assay [6]. The inhibition in assay [7] was 17.4%; in assay [8], -2.57%; in assay [9], 6.31%; in assay [10] it was 2.43%.

Regarding `NC(=O)c1sc(-n2cnc3ccccc32)cc1OCc1ccccc1Br`, the inhibition in [1] was 4.22%; in assay [2], -0.27%; in [3], -0.72%; in assay [4] it was 8.45%; in assay [5], 23.1%; in assay [6] it was 1.2%. Moreover, the inhibition in assay [7] is 4.68%; in assay [8], 4.65%; in [9], 5.08%; in assay [10], 3.45%.

`Nc1ccc(C#Cc2cncnc2Nc2ccc(OCc3cccc(F)c3)c(Cl)c2)cc1`: the inhibition in assay [1] was 1.8%; in assay [2] it was -1.31%; in assay [3], -1.26%; in [4], 7.8%; in [5], 8.07%; in assay [6], 5.64%. Besides, the inhibition in assay [7] amounted to 6.16%; in assay [8], 2.44%; in assay [9], 1.41%; in [10] it was 2.15%.

For `Cc1ccc(NC(=O)CC2CC2)cc1-c1ccc(C(=O)NCC2CC2)cc1`, the inhibition is 3.92% in [1]; -0.32% in assay [2]; 3.16% in assay [3]; 29.7% in [4]; 74.3% in assay [5]; 17.2% in [6]. Besides, the inhibition in [7] amounted to 60.8%; in [8], 3.22%; in [9] it was 4.09%; in [10], 0.38%.

Consider `c1ccc(Cc2nc3ccc(Nc4ncnc5ccccc45)cc3[nH]2)cc1`, for which the inhibition in assay [1] was 4.11%; in assay [2], 0.5%; in assay [3], -0.46%; in assay [4], 6.98%; in assay [5], 6.36%; in assay [6] it was 2.73%. The inhibition in [7] was 2.79%; in [8], 4.91%; in assay [9] it was 5.18%; in assay [10], 1.83%.

`CN(C)C(=O)O[C@H]1CN[C@H](C#Cc2cc3ncnc(Nc4ccc(OCc5cccc(F)c5)c(Cl)c4)c3s2)C1`: the inhibition in [1] is 3.14%; in assay [2], 0.23%; in assay [3] it was -1.8%; in [4] it was 1.35%; in assay [5] it was 7%; in assay [6], 0.51%. Further, the inhibition is 1.53% in [7], -0.2% in assay [8], 2.51% in assay [9] and 0.18% in [10].

Regarding `CCOc1nccc2c1nc(-c1nonc1N)n2CC`, the inhibition was 3.56% in assay [1]; 0.36% in assay [2]; 4.21% in assay [3]; -6.67% in [4]; 6.06% in assay [5]; 3.87% in assay [6]. Moreover, the inhibition in [7] turned out to be 7.56%; in assay [8] it was 2.58%; in assay [9] it was 2.91%; in [10], 0.94%.

`COc1ccc2ncnc(Nc3ccc(OCc4ccccc4)cc3)c2c1`: the inhibition was 4.61% in [1]; -1.92% in assay [2]; 0.73% in assay [3]; 5.87% in assay [4]; 10.2% in assay [5]; 2.79% in assay [6]. Besides, the inhibition in assay [7] was 7.38%; in assay [8] it was 0.25%; in [9], 1.34%; in [10] it was -0.24%.

For the compound `CN(C)C(=O)O[C@@H]1CN[C@@H](C#Cc2cc3ncnc(Nc4ccc(OCc5cccc(F)c5)c(Cl)c4)c3s2)C1`, the inhibition in [1] was 1.36%; in [2], -1.41%; in assay [3], -1.97%; in [4] it was 5.64%; in [5], 2.87%; in assay [6], 3.3%. The inhibition in [7] amounted to 6.17%; in [8] it was 1.12%; in assay [9] it was 1.11%; in [10] it was 0.57%.

Regarding `O=C1Nc2ccc(-c3cccnc3)cc2C1=Cc1cc(Br)c(O)c(Br)c1`, the inhibition in assay [1] is 1.77%; in assay [2] it was 1.44%; in assay [3], 1.95%; in assay [4], 5.87%; in assay [5], 7.67%; in assay [6] it was 1.48%. Further, the inhibition amounted to 1.36% in [7], 1.39% in assay [8], 3.3% in assay [9] and 2.25% in [10].

`COc1cccc(-n2ncc3c(N/N=C/c4ccc(S(C)(=O)=O)cc4)ncnc32)c1`: the inhibition is 1.55% in assay [1]; -0.64% in [2]; 1% in assay [3]; -3.8% in assay [4]; 4.7% in assay [5]; 0.81% in assay [6]. Moreover, the inhibition was 1.99% in assay [7], 1.44% in assay [8], 6.79% in assay [9] and 2.12% in assay [10].

The inhibition is the drop in the measured response relative to a control, in per cent.
